# According to the supplement of paper PMC9135407:
# “And” between values parts separate entries of the source, which are not always exact repeats. Equal entries are not always repeated. Structures can show the parent of a compound that is named as a salt. About 620 (11%) of roughly 5,800 compounds showed activity. The sample as a whole holds a higher share of actives than the screen did. Values without a mark were called inactive.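 The calls were made as follows: active = score above a cut-off or among the top three wells of a plate; in these data no inactive exceeds 0.85.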
# System: primary human hepatic stellate cells (donor 1)
# Test: scaled lipid accumulation score (0 = DMSO-like, 1 = nortriptyline-like); higher = stronger HSC inactivation (lipid re-accumulation), active = hit call of the paper
# Conditions: 48 h
# [1] = library stock concentration: 3.33 mM
# [2] = library stock concentration: 10 mM
# [3] = library stock concentration: 1 mM
# [4] = library stock concentration: 6.1 mM
# [5] = library stock concentration: 80 uM
# [6] = library stock concentration: 400 uM
# [7] = library stock concentration: 2 mM
structure (smiles),measurement,setting,value
CC(NC(=O)C(O)c1cc(F)cc(F)c1)C(=O)NC1C(=O)N(C)c2ccccc2-c2ccccc21 (configuration not stated),scaled lipid accumulation score,[1],0.011
same,scaled lipid accumulation score,[2],0.133
O=C(Nc1cccc2cccnc12)c1ccc(N2C(=O)C3C4C=CC(C4)C3C2=O)cc1 (stereo not drawn) [IWR-1-endo],scaled lipid accumulation score,[1],≤ 0
same,scaled lipid accumulation score,[2],≤ -0.001
CCCCC/C=C\C/C=C\C/C=C\C/C=C\CCCC(=O)OCc1ccsc1,scaled lipid accumulation score,[3],≤ 0
C[C@]12CC[C@@H]3c4cc(O)c(O)cc4CC[C@H]3[C@@H]1CC[C@@H]2O [2-Hydroxyestradiol],scaled lipid accumulation score,[3],≤ 0
Nc1nccc(-c2ccc3noc(-c4ccc(Cl)cc4)c3c2)n1 [PIM 1 Inhibitor 2],scaled lipid accumulation score,[2],≤ 0
CCNc1nc2c(ncn2[C@H]2C[C@H](O)[C@@H](CO)O2)c(=O)[nH]1 [N2-Ethyl-2'-deoxyguanosine],scaled lipid accumulation score,[2],≤ 0
N.N.N.N.N.N.N.N.N.N.N.N.N.N.O.O.[Cl-].[Cl-].[Cl-].[Cl-].[Cl-].[Cl-].[Ru+4].[Ru+5].[Ru+5] [Ruthenium red],scaled lipid accumulation score,[2],≤ 0
CC(C)=CCC/C(C)=C/CC/C(C)=C/CC/C(C)=C/CC/C(C)=C/CC/C(C)=C/CC1=C(C)C(=O)c2ccccc2C1=O [Vitamin K2],scaled lipid accumulation score,,0.008
CN1CCN(C2=Nc3cc(Cl)ccc3Nc3ccccc32)CC1 [Clozapine] [listing 1 of 2 here],scaled lipid accumulation score,[1],0.105
same,scaled lipid accumulation score,[4],0.429 and 0.648
same,scaled lipid accumulation score,[2],0.755 and 0.578
same,scaled lipid accumulation score,library stock concentration: 15.3 mM,0.769
Cc1cc2c(s1)Nc1ccccc1N=C2N1CCN(C)CC1,scaled lipid accumulation score,library stock concentration: 9.9 mM,0.228
CN1CCN(C2=Nc3cc(Cl)ccc3Nc3ccccc32)CC1 [Clozapine] [listing 2 of 2 here],scaled lipid accumulation score,[2],0.967 (active)
Cc1cc2c(s1)Nc1ccccc1N=C2N1CCN(C)CC1 [Olanzapine],scaled lipid accumulation score,[1],0.171
same,scaled lipid accumulation score,library stock concentration: 6.4 mM,0.341 and ≤ 0
same,scaled lipid accumulation score,[2],0.232
O=C(O)CCC/C=C\C[C@@H]1[C@@H](CC[C@@H](O)CCc2cccc(C(F)(F)F)c2)[C@H](O)C[C@@H]1O,scaled lipid accumulation score,[3],≤ 0
CCN(CC)CCNC(=O)c1cc(S(C)(=O)=O)ccc1OC [Tiapride hydrochloride],scaled lipid accumulation score,,0.066
same,scaled lipid accumulation score,[2],≤ 0 and ≤ -0.027
CCCCOc1cc(C(=O)NCCN(CC)CC)c2ccccc2n1 [Dibucaine hydrochloride],scaled lipid accumulation score,library stock concentration: 5.3 mM,0.662
same,scaled lipid accumulation score,[2],≤ 0
CCCCOc1cc(C(=O)NCCN(CC)CC)c2ccccc2n1.Cl [Dibucaine HCl],scaled lipid accumulation score,[2],0.977 (active)
CCCCOc1cc(C(=O)NCCN(CC)CC)c2ccccc2n1 [Dibucaine],scaled lipid accumulation score,,0.284
CCCCOc1cc(C(=O)NCCN(CC)CC)c2ccccc2n1 [Dibucaine HCl],scaled lipid accumulation score,[1],0.253
CS(=O)(=O)NC(=O)CCC/C=C\C[C@H]1C(=O)C[C@@H](O)[C@@H]1/C=C/[C@@H](O)COc1ccccc1 [Sulprostone],scaled lipid accumulation score,[3],≤ 0
O=C1NC(=O)C(c2cnc3ccccn23)=C1c1cn2c3c(cc(F)cc13)CN(C(=O)N1CCCCC1)CC2 [listing 1 of 2 here],scaled lipid accumulation score,[5],0.956 (active)
same,scaled lipid accumulation score,[2],0.857 (active)
O=C1NC(=O)C(c2cnc3ccccn23)=C1c1cn2c3c(cc(F)cc13)CN(C(=O)N1CCCCC1)CC2 [listing 2 of 2 here],scaled lipid accumulation score,[6],0.836
same,scaled lipid accumulation score,[7],0.699
CC(=O)N[C@H]1[C@H]([C@H](O)[C@H](O)CO)OC(C(=O)O)=C[C@@H]1NC(=N)N [Zanamivir],scaled lipid accumulation score,[1],≤ 0
same,scaled lipid accumulation score,[2],≤ 0
COc1ccc(C(=O)/C(Br)=C\C(=O)O)cc1 [Bromebric acid],scaled lipid accumulation score,library stock concentration: 7 mM,≤ -0.006
"c(c1N)(C(=O)\N=C(\N)/N)nc(c(N2CCCCCC2)n1)Cl [5-(N,N-hexamethylene)amiloride]",scaled lipid accumulation score,[2],1.13 (active)
n(c1N)c(N(CC)C(C)C)c(nc1C(=O)\N=C(\N)/N)Cl [5-(N-Ethyl-N-isopropyl)amiloride],scaled lipid accumulation score,[2],1.07 (active)
"CN(C)c1nc(N)c(C(=O)NC(=N)N)nc1Cl [5-(N,N-Dimethyl)amiloride hydrochloride]",scaled lipid accumulation score,[2],≤ 0
NC(N)=NC(=O)c1nc(Cl)c(N)nc1N,scaled lipid accumulation score,[2],≤ 0
O=C(O)CCCC=CCC1C(=O)CC(O)C1C=CC(O)CCc1ccccc1 (configuration not stated) [17-Phenyl-trinor-prostaglandin E2],scaled lipid accumulation score,[3],≤ -0.021
O=C(O)CCCC=CCC1C(=O)CC(O)C1C=CC(O)CCc1ccccc1 (configuration not stated) [17-phenyl trinor Prostaglandin E2],scaled lipid accumulation score,[3],≤ 0
O=C(O)c1cc(N(Cc2ccccc2O)Cc2cc(O)ccc2O)ccc1O [Lavendustin A],scaled lipid accumulation score,library stock concentration: 13.1 mM,≤ -0.007
O=C(O)C(Cc1ccccc1[N+](=O)[O-])=NNc1nc(-c2ccc(Cl)c(Cl)c2)cs1,scaled lipid accumulation score,[1],0.038
same,scaled lipid accumulation score,[2],≤ 0
Nc1ccc(S(=O)(=O)O)cc1.Nc1ccc(S(=O)(=O)O)cc1.[Zn] [Sulfanilate zinc],scaled lipid accumulation score,library stock concentration: 4.9 mM,≤ 0
O=C1NC(=O)/C(=C/c2ccc(-c3ccc(F)cc3O)o2)S1 [listing 1 of 2 here],scaled lipid accumulation score,[2],1.66 (active)
O=C1NC(=O)/C(=C/c2ccc(-c3ccc(F)cc3O)o2)S1 [listing 2 of 2 here],scaled lipid accumulation score,[6],0.064
same,scaled lipid accumulation score,[3],0.034
same,scaled lipid accumulation score,[7],0.304
same,scaled lipid accumulation score,[1],0.132
same,scaled lipid accumulation score,[2],0.526 and 0.759
O=C1NC(=O)C(=Cc2ccc(-c3ccc(F)cc3)o2)S1 (stereo in doubt),scaled lipid accumulation score,[1],0.028
same,scaled lipid accumulation score,[2],≤ 0
"CCCCCCCCC=CCC=CCC=CCCCC(=O)O [5(Z),8(Z),11(Z)-Eicosatrienoic Acid]",scaled lipid accumulation score,[3],0.072
OC[C@H]1NC[C@H](O)[C@@H](O)[C@@H]1O [1-Deoxynojirimycin hydrochloride],scaled lipid accumulation score,[2],≤ -0.07
CNC(=O)[C@H]1O[C@@H](n2cnc3c(NCc4cccc(I)c4)nc(Cl)nc32)[C@H](O)[C@@H]1O [Chloro-IB-MECA],scaled lipid accumulation score,[2],≤ -0.07
CNC(=O)[C@H]1O[C@@H](n2cnc3c(NCc4cccc(I)c4)nc(Cl)nc32)[C@H](O)[C@@H]1O,scaled lipid accumulation score,[2],0.019
Cc1cc(CS(=O)(=O)c2ccccc2)cc(OCc2ccc(CN3CCC[C@@H]3CO)cc2)c1 [listing 1 of 2 here],scaled lipid accumulation score,[1],≤ -0.009
Cc1cc(CS(=O)(=O)c2ccccc2)cc(OCc2ccc(CN3CCC[C@@H]3CO)cc2)c1 [listing 2 of 2 here],scaled lipid accumulation score,[2],1.03 (active)
CCCCC[C@H](O)/C=C/[C@@H]1[C@@H](CCCCCCC(=O)O)[C@H](O)C[C@H]1O [Prostaglandin F1.beta.],scaled lipid accumulation score,[3],≤ 0
COc1ccc2c3n(c(=NC(=O)c4cccnc4)nc2c1OC)CCN3,scaled lipid accumulation score,[6],≤ -0.005
same,scaled lipid accumulation score,[7],≤ -0.005
same,scaled lipid accumulation score,[2],≤ -0.005
CCCCC[C@H](O)/C=C/[C@H]1CC[C@@H](O)[C@@H]1C/C=C\CCCC(=O)O [11-deoxy Prostaglandin F2.beta.],scaled lipid accumulation score,[3],≤ 0
CCCCCCCCCCC1=C(C)C(=O)C(OC)=C(OC)C1=O [Decylubiquinone],scaled lipid accumulation score,library stock concentration: 15.5 mM,≤ -0.021
CCC1(C)OC(=O)N(C)C1=O (configuration not stated),scaled lipid accumulation score,[2],≤ 0
CCN1CCN(Cc2ccc(Nc3ncc(F)c(-c4cc(F)c5nc(C)n(C(C)C)c5c4)n3)nc2)CC1 [Abemaciclib] [listing 1 of 2 here],scaled lipid accumulation score,[5],0.332
same,scaled lipid accumulation score,[6],0.55
same,scaled lipid accumulation score,[2],0.691
CCN1CCN(Cc2ccc(Nc3ncc(F)c(-c4cc(F)c5nc(C)n(C(C)C)c5c4)n3)nc2)CC1 [Abemaciclib] [listing 2 of 2 here],scaled lipid accumulation score,[7],0.882 (active)
CCN1CCN(Cc2ccc(Nc3ncc(F)c(-c4cc(F)c5nc(C)n(C(C)C)c5c4)n3)nc2)CC1.CS(=O)(=O)O,scaled lipid accumulation score,[1],0.963 (active)
same,scaled lipid accumulation score,[2],0.943 (active)
CC(=O)N[C@@H](CSC/C=C(\C)CCC=C(C)C)C(=O)O [N-Acetyl-S-geranyl-L-cysteine],scaled lipid accumulation score,[3],≤ -0.021
CCC(=O)O[C@H]1CC[C@H]2[C@@H]3CCc4cc(O)ccc4[C@H]3CC[C@]12C [Estradiol propionate],scaled lipid accumulation score,[4],0.254
same,scaled lipid accumulation score,[2],0.443
O=C1OC2(c3ccc(O)cc3Oc3cc(OS(=O)(=O)c4c(F)c(F)c(F)c(F)c4F)ccc32)c2ccccc21 (configuration not stated) [Pentafluorobenzenesulfonyl fluorescein],scaled lipid accumulation score,[3],≤ 0
CO[C@H]1C[C@@H]2CC[C@@H](C)[C@@](O)(O2)C(=O)C(=O)N2CCCC[C@H]2C(=O)O[C@H]([C@H](C)C[C@@H]2CC[C@@H](OC(=O)C(C)(CO)CO)[C@H](OC)C2)CC(=O)[C@H](C)/C=C(\C)[C@@H](O)[C@@H](OC)C(=O)[C@H](C)C[C@H](C)/C=C/C=C/C=C/1C,scaled lipid accumulation score,[1],0.032
same,scaled lipid accumulation score,[2],0.094
CN1CCN(C2CCN(C(=O)Nc3cc(Oc4ccc(NC(=O)C5(C(=O)Nc6ccc(F)cc6)CC5)c(F)c4)ccn3)CC2)CC1 [Golvatinib (E7050)] [listing 1 of 2 here],scaled lipid accumulation score,[2],0.429
CN1CCN(C2CCN(C(=O)Nc3cc(Oc4ccc(NC(=O)C5(C(=O)Nc6ccc(F)cc6)CC5)c(F)c4)ccn3)CC2)CC1 [Golvatinib (E7050)] [listing 2 of 2 here],scaled lipid accumulation score,[1],0.979 (active)
CC/C=C\C/C=C\C/C=C\C/C=C\C/C=C\C/C=C\CCC(=O)NCCO [Docosahexaenoyl Ethanolamide],scaled lipid accumulation score,[3],0.03
COc1cc(OC2CCN(C)CC2)ccc1Nc1ncc2c(n1)n(C1CCCC1)c(=O)n2C [listing 1 of 2 here],scaled lipid accumulation score,[1],0.441
COc1cc(OC2CCN(C)CC2)ccc1Nc1ncc2c(n1)n(C1CCCC1)c(=O)n2C [listing 2 of 2 here],scaled lipid accumulation score,[2],1.06 (active)
COc1cc(N2CCC(N3CCN(C)CC3)CC2)ccc1Nc1ncnc(Nc2ccccc2S(=O)(=O)C(C)C)n1,scaled lipid accumulation score,[5],≤ 0
same,scaled lipid accumulation score,[6],0.045
same,scaled lipid accumulation score,[7],0.433
same,scaled lipid accumulation score,[2],0.819
